Test [1] relates to Jurkat. Nature of the test: mean cell size (FSC-A) relative to DMSO control (fraction of control); higher = larger cells. The settings on record: 48 h. The method in brief: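 Jurkat cells at 600 cells/µl were incubated for 1 h and then treated for 48h with the Enzo Screen-Well FDA Approved Drug Library v2.0 at 25µM, with DMSO at 0.9% (v/v) final. Compounds that reduced counts below 20% of controls were retested in 10-fold dilutions down to 25nM. Cell count and mean cell size, taken as forward scatter area, were measured by flow cytometry relative to solvent-only controls. Each plate carried 6-12 controls, and values are means of 3 biological replicates.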

In test [2] the test system is Jurkat. Nature of the test: cell count relative to DMSO control (fraction of control); higher = more cells (less growth inhibition). Conditions: 48 h.

Ten molecules from the supplement of paper PMC4709259 can be followed below.

± gives the standard deviation.

On to `CC(C)Cc1ccc(C(C)C(=O)O)cc1` (stereo not given) [Ibuprofen] (concentration: 25 µM), for which the mean cell size in the test on Jurkat [1] came to 0.955 ± 0.011. In the test with Jurkat [2], this molecule had a cell count of 0.765 ± 0.077.
For `Nc1nc(=O)c2c([nH]1)NCC(CNc1ccc(C(=O)N[C@@H](CCC(=O)O)C(=O)O)cc1)N2C=O` (stereo not given in full) [Leucovorin Calcium Pentahydrate] (concentration: 25 µM), in that order: 0.933 ± 0.041 and 1.05 ± 0.035.
The matching figures for `CC=CC(=O)N(CC)c1ccccc1C` [Crotamiton] (concentration: 25 µM): 0.972 ± 0.034 and 0.809 ± 0.17.
The matching figures for `CCn1cc(C(=O)O)c(=O)c2cc(F)c(N3CCNCC3)cc21` [Norfloxacin] (concentration: 25 µM): 0.9213 ± 0.0047 and 0.982 ± 0.014.
Consider `COCCCOc1ccnc(C[S+]([O-])c2nc3ccccc3[nH]2)c1C` (stereo not given) [Rabeprazole·Na] (concentration: 25 µM), for which the mean cell size in the test with Jurkat [1] came to 0.923 ± 0.02. The molecule also displayed a cell count with Jurkat [2] of 0.523 ± 0.06.
For `CCOC(=O)c1ccc(C#Cc2ccc3c(c2)C(C)(C)CCS3)nc1` [Tazarotene] (concentration: 25 µM), in that order: 0.894 ± 0.021 and 0.698 ± 0.18.
For `COc1ccc2c(c1)c(CC(=O)O)c(C)n2C(=O)c1ccc(Cl)cc1` [Indomethacin] (concentration: 25 µM), in that order: 0.971 ± 0.046 and 0.482 ± 0.087.
For `Nc1cccc2c1CN(C1CCC(=O)NC1=O)C2=O` (stereo not given) [Lenalidomide] (concentration: 25 µM), in that order: 0.951 ± 0.021 and 1.03 ± 0.11.
In turn, `CC(=O)Oc1ccccc1C(=O)O` [Aspirin (Acetylsalicylic Acid)] (concentration: 25 µM) yielded a mean cell size in the test with Jurkat [1] of 0.9355 ± 0.0074. Further, the cell count in the test with Jurkat [2] came out at 0.97 ± 0.082.
For `CC1(C)NC(=O)N(c2ccc([N+](=O)[O-])c(C(F)(F)F)c2)C1=O` [Nilutamide] (concentration: 25 µM), in that order: 0.954 ± 0.029 and 0.638 ± 0.066.
